We go through 47 compounds from the supplement of paper PMC6331611.

In this assay the test system is Salmonella enterica serovar Typhimurium SL1344. Put plainly: normalized intracellular growth (luminescence, IQM-normalized) in RAW264.7 macrophages (fraction of plate interquartile mean); higher = more bacterial growth (less inhibition). The note with it: 10 µM.

SMILES strings stand for the structures. ± gives the standard deviation of the averaged measurements. Over roughly 1,600 compounds, “normalized intracellular growth (luminescence, IQM-normalized) in RAW264.7 macrophages” has its median near 1; the lowest 2% begin near 0.43. This excerpt belongs to a sample that is enriched for the lowest values.

`CC1=C(C(=O)O)N2C(=O)[C@@H](NC(=O)[C@H](N)c3ccccc3)[C@H]2SC1`: the normalized intracellular growth is 1.017 ± 0.0017 (time point: T3 (3 h)) and 1.07 ± 0.1 (time point: Tfinal (~6 h)).
As for `N[C@@H](C(=O)N[C@@H]1C(=O)N2C(C(=O)O)=C(Cl)CS[C@H]12)c1ccccc1`, the normalized intracellular growth (time point: T3 (3 h)) amounted to 1.03 ± 0.054 and the normalized intracellular growth (time point: Tfinal (~6 h)) turned out to be 1.08 ± 0.021.
On to `CNC(=N)NCCC[C@H](N)C(=O)O`, for which the normalized intracellular growth reads like this: (time point: T3 (3 h)) 1.11 ± 0.029; (time point: Tfinal (~6 h)) 0.921 ± 0.26.
For `CC(=O)OC1CC2CCC1(C)C2(C)C` (centres undefined), in that order: 1.011 ± 0.01 and 1.14 ± 0.018.
For the compound `CCCCCCCC/C=C\CCCCCCCC(=O)O.NCCO`, the normalized intracellular growth is, setting by setting: (time point: T3 (3 h)) 1.05 ± 0.035; (time point: Tfinal (~6 h)) 1.09 ± 0.041.
On the same counts, the results for `Cn1nnnc1SCC1=C(C(=O)O)N2C(=O)[C@@H](NC(=O)[C@H](OC=O)c3ccccc3)[C@H]2SC1` are 0.866 ± 0.094 and 0.979 ± 0.024.
On the same counts, the results for `O=c1cc[nH]c(=O)[nH]1` are 0.935 ± 0.09 and 0.9 ± 0.052.
On the same counts, the results for `CC1(C)[C@H]2CC[C@]1(CS(=O)(=O)O)C(=O)C2=Cc1ccc(C=C2C(=O)[C@@]3(CS(=O)(=O)O)CC[C@@H]2C3(C)C)cc1` are 0.978 ± 0.028 and 1.17 ± 0.22.
In the case of `O=c1[nH]c(=O)n([C@H]2C[C@H](O)[C@@H](CO)O2)cc1F`, the normalized intracellular growth reads like this: (time point: T3 (3 h)) 0.699 ± 0.043; (time point: Tfinal (~6 h)) 0.209 ± 0.03.
Regarding `CC(=O)OCC1=C(C(=O)O)N2C(=O)[C@@H](NC(=O)Cc3cccs3)[C@H]2SC1`, the normalized intracellular growth runs as follows: (time point: T3 (3 h)) 0.979 ± 0.037; (time point: Tfinal (~6 h)) 1.01 ± 0.027.
On the same counts, the results for `COc1c2occc2cc2ccc(=O)oc12` are 1.15 ± 0.034 and 1.36 ± 0.076.
Consider `Cn1nnnc1SCC1=C(C(=O)O)N2C(=O)[C@@H](NC(=O)[C@H](O)c3ccccc3)[C@H]2SC1`, for which the normalized intracellular growth (time point: T3 (3 h)) is 1.08 ± 0.041 and the normalized intracellular growth (time point: Tfinal (~6 h)) stood at 1.02 ± 0.17.
On the same counts, the results for `O=S(=O)(O)NC1CCCCC1` are 0.688 ± 0.097 and 0.748 ± 0.044.
With `Cc1nnc(SCC2=C(C(=O)O)N3C(=O)[C@@H](NC(=O)Cn4cnnn4)[C@H]3SC2)s1`, the normalized intracellular growth reads like this: (time point: T3 (3 h)) 1.09 ± 0.087; (time point: Tfinal (~6 h)) 1.2 ± 0.074.
For `OCC(S)CS` (centres undefined), in that order: 0.927 ± 0.011 and 1.03 ± 0.053.
In the case of `COCC1=C(C(=O)OC(C)OC(=O)OC(C)C)N2C(=O)[C@@H](NC(=O)/C(=N\OC)c3csc(N)n3)[C@H]2SC1` (some centres undefined), the normalized intracellular growth was determined as 0.953 ± 0.066 (time point: T3 (3 h)) and 1.06 ± 0.2 (time point: Tfinal (~6 h)).
For `C=C[C@H]1CN2CC[C@H]1C[C@H]2[C@H](O)c1ccnc2ccc(OC)cc12`, in that order: 0.978 ± 0.042 and 0.953 ± 0.058.
The compound `Cc1ncc(CSSCc2cnc(C)c(O)c2CO)c(CO)c1O` had a normalized intracellular growth (time point: T3 (3 h)) of 0.943 ± 0.057 and a normalized intracellular growth (time point: Tfinal (~6 h)) of 1.06 ± 0.015.
For `CO/N=C(\C(=O)N[C@@H]1C(=O)N2C(C(=O)OCOC(=O)C(C)(C)C)=C(/C=C\c3scnc3C)CS[C@H]12)c1csc(N)n1`, the normalized intracellular growth runs as follows: (time point: T3 (3 h)) 0.923 ± 0.047; (time point: Tfinal (~6 h)) 0.0689 ± 0.074.
On the same counts, the results for `Nc1nc(N)c2nc(CNc3ccc(C(=O)N[C@@H](CCC(=O)O)C(=O)O)cc3)cnc2n1` are 0.994 ± 0.021 and 1.09 ± 0.15.
As to `CC[C@H]1OC(=O)[C@H](C)C(=O)[C@H](C)[C@@H](O[C@@H]2O[C@H](C)C[C@H](N(C)C)[C@H]2O)[C@](C)(OC)C[C@@H](C)C(=O)[C@H](C)[C@H]2N(CCCCn3cnc(-c4cccnc4)c3)C(=O)O[C@]12C`, the normalized intracellular growth reads like this: (time point: T3 (3 h)) 1.01 ± 0.086; (time point: Tfinal (~6 h)) 0.0132 ± 0.0042.
Consider `C[N+]1(C)[C@@H]2CC[C@H]1C[C@@H](OC(=O)C(O)c1ccccc1)C2` (some centres undefined), for which the normalized intracellular growth (time point: T3 (3 h)) is 0.968 ± 0.056 and the normalized intracellular growth (time point: Tfinal (~6 h)) was determined as 1.06 ± 0.025.
As for `Nc1nc(=O)[nH]cc1F`, the normalized intracellular growth turned out to be 1.07 ± 0.058 (time point: T3 (3 h)) and 1.28 ± 0.1 (time point: Tfinal (~6 h)).
Regarding `CC(=O)OCC1=C(C(=O)O)N2C(=O)[C@@H](NC(=O)CSc3ccncc3)[C@H]2SC1`, the normalized intracellular growth is, setting by setting: (time point: T3 (3 h)) 1 ± 0.024; (time point: Tfinal (~6 h)) 0.957 ± 0.042.
Take `Nc1ccc(C(=O)O)cc1`: the normalized intracellular growth is, setting by setting: (time point: T3 (3 h)) 1.023 ± 0.0022; (time point: Tfinal (~6 h)) 0.829 ± 0.11.
For `CCOC(=O)C1=C[C@@H](OC(CC)CC)[C@H](NC(C)=O)[C@@H](N)C1`, in that order: 1.01 ± 0.021 and 1.33 ± 0.15.
On the same counts, the results for `COc1ccc2cc(C(C)C(=O)O)ccc2c1` (centres undefined) are 1.04 ± 0.036 and 1.09 ± 0.089.
On the same counts, the results for `CCCCCCCCCCOc1cc2c(O)c(C(=O)OCC)cnc2cc1OCC` are 0.942 ± 0.08 and 0.973 ± 0.13.
`CC/C=C\C/C=C\C/C=C\C/C=C\C/C=C\C/C=C\CCC(=O)O`: the normalized intracellular growth runs as follows: (time point: T3 (3 h)) 0.977 ± 0.069; (time point: Tfinal (~6 h)) 1.02 ± 0.09.
Consider `CC=CC1=C(C(=O)O)N2C(=O)[C@@H](NC(=O)[C@H](N)c3ccc(O)cc3)[C@H]2SC1`, for which the normalized intracellular growth runs as follows: (time point: T3 (3 h)) 1.06 ± 0.039; (time point: Tfinal (~6 h)) 0.738 ± 0.11.
`C[C@]12C=CC(=O)C=C1CC[C@@H]1[C@@H]2[C@@H](O)C[C@@]2(C)[C@H]1CC[C@]2(O)C(=O)COP(=O)(O)O`: the normalized intracellular growth stood at 0.954 ± 0.029 (time point: T3 (3 h)) and 1.16 ± 0.24 (time point: Tfinal (~6 h)).
On the same counts, the results for `Cc1c2oc3c(C)ccc(C(=O)N[C@@H]4C(=O)N[C@H](C(C)C)C(=O)N5CCC[C@H]5C(=O)N(C)CC(=O)N(C)[C@@H](C(C)C)C(=O)O[C@@H]4C)c3nc-2c(C(=O)N[C@@H]2C(=O)N[C@H](C(C)C)C(=O)N3CCC[C@H]3C(=O)N(C)CC(=O)N(C)[C@@H](C(C)C)C(=O)O[C@@H]2C)c(N)c1=O` are 0.861 ± 0.057 and 1.05 ± 0.12.
For `CCc1cn([C@H]2C[C@H](O)[C@@H](CO)O2)c(=O)[nH]c1=O`, in that order: 1.09 ± 0.034 and 0.868 ± 0.01.
As for `Cc1nccnc1N1CCCCC1`, the normalized intracellular growth is 1.09 ± 0.057 (time point: T3 (3 h)) and 0.933 ± 0.023 (time point: Tfinal (~6 h)).
Turning to `CO/N=C(\C(=O)N[C@@H]1C(=O)N2C(C(=O)OC(C)OC(C)=O)=C(COC(N)=O)CS[C@H]12)c1ccco1` (some centres undefined), the normalized intracellular growth runs as follows: (time point: T3 (3 h)) 1.09 ± 0.063; (time point: Tfinal (~6 h)) 0.977 ± 0.23.
On the same counts, the results for `CCCCCC(C)N` (centres undefined) are 0.993 ± 0.077 and 0.979 ± 0.12.
On the same counts, the results for `C[N+](C)(C)CC(O)CC(=O)[O-]` (centres undefined) are 0.978 ± 0.032 and 0.91 ± 0.16.
On the same counts, the results for `CO/N=C(\C(=O)N[C@@H]1C(=O)N2C(C(=O)O)=C(CSc3nnnn3C)CS[C@H]12)c1csc(N)n1` are 0.987 ± 0.052 and 0.935 ± 0.032.
For `CO/N=C(\C(=O)N[C@@H]1C(=O)N2C(C(=O)O)=C(CSC(=O)c3ccco3)CS[C@H]12)c1csc(N)n1`, the normalized intracellular growth is, setting by setting: (time point: T3 (3 h)) 1 ± 0.029; (time point: Tfinal (~6 h)) 0.0233 ± 0.0029.
Regarding `CO/N=C(\C(=O)N[C@@H]1C(=O)N2C(C(=O)O)=C(COC(C)=O)CS[C@H]12)c1csc(N)n1`, the normalized intracellular growth (time point: T3 (3 h)) was 0.898 ± 0.017 and the normalized intracellular growth (time point: Tfinal (~6 h)) stood at 0.178 ± 0.0072.
For the compound `C=CC1=C(C(=O)O)N2C(=O)[C@@H](NC(=O)/C(=N\O)c3csc(N)n3)[C@H]2SC1`, the normalized intracellular growth amounted to 0.973 ± 0.034 (time point: T3 (3 h)) and 0.0262 ± 0.0031 (time point: Tfinal (~6 h)).
Turning to `CN(Cc1cnc2nc(N)nc(N)c2n1)c1ccc(C(=O)NC(CCC(=O)O)C(=O)O)cc1` (racemic), the normalized intracellular growth is, setting by setting: (time point: T3 (3 h)) 1.05 ± 0.046; (time point: Tfinal (~6 h)) 0.825 ± 0.024.
For `CO/N=C(\C(=O)N[C@@H]1C(=O)N2C(C(=O)O)=C(CSc3nc(=O)c(O)nn3C)CS[C@H]12)c1csc(N)n1`, in that order: 0.891 ± 0.022 and 0.311 ± 0.035.
In turn, `CO/N=C(\C(=O)N[C@@H]1C(=O)N2C(C(=O)O)=C(C[N+]3(C)CCCC3)CS[C@H]12)c1csc(N)n1` displayed a normalized intracellular growth (time point: T3 (3 h)) of 1.01 ± 0.054 and a normalized intracellular growth (time point: Tfinal (~6 h)) of 0.0358 ± 0.0021.
On the same counts, the results for `CC(C)(C)C(=O)C(Oc1ccc(Cl)cc1)n1ccnc1` (centres undefined) are 1.042 ± 0.0043 and 1.12 ± 0.016.
On to `CC(=O)c1ccc2c(c1)N(CCCN1CCN(CCO)CC1)c1ccccc1S2`, for which the normalized intracellular growth runs as follows: (time point: T3 (3 h)) 1.04 ± 0.024; (time point: Tfinal (~6 h)) 0.807 ± 0.11.
For `N#Cc1ccc2c(c1)N(CCCN1CCC(O)CC1)c1ccccc1S2`, in that order: 1.04 ± 0.014 and 0.869 ± 0.15.
